Results on 23 compounds are retold here after PubChem BioAssay (Tox21).

The structures appear in SMILES notation. Values without a mark were called inactive. Records with an inconclusive call do not appear. The source made the active and inactive calls. Unless noted, the call rests on the fitted dose curve; in most records, active means well fitted curve in the direction sought with a large enough effect in the repeat runs; inconclusive means weak or mixed curves; inactive means no such curve, though single readings can be large; an effect the other way counts as inactive or inconclusive.

The target in assay [1] is Thyrotropin receptor (Homo sapiens) (UniProt P16473). The assay is described as follows: qHTS assay to identify small molecule antagonists of the thyroid stimulating hormone receptor (TSHR) signaling pathway (AID 1259385; calls by dose curve; further: nearly all actives have a fitted effect of over 20% in size). In outline:
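Antagonist mode: compound-treated TSHR-expressing HEK293 cells were stimulated with 1.5 ng/mL TSH (final) in presence of Ro20-1724 for 30 min at RT. HTRF cAMP detection after 1 h; each compound tested at 15 concentrations, triplicate.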

For assay [2], the target named is Progesterone receptor (Homo sapiens) (UniProt P06401). The assay is described as follows: qHTS assay to identify small molecule agonists of the progesterone receptor (PR) signaling pathway (AID 1346784; calls by dose curve; further: nearly all actives have a fitted effect of over 30% in size; further: potency means the concentration at half of the fitted maximal effect). In outline: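 Cells (PR-UAS-bla HEK 293T, GripTite) were plated in assay medium containing 2% charcoal-stripped FBS and incubated 6 hr. Test compounds in DMSO were added for 16 hr at 37C. FRET substrate was then loaded for 2 hr at room temperature before fluorescence reading.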
Chain of Progesterone receptor (Homo sapiens) (P06401 whole entry, looked up): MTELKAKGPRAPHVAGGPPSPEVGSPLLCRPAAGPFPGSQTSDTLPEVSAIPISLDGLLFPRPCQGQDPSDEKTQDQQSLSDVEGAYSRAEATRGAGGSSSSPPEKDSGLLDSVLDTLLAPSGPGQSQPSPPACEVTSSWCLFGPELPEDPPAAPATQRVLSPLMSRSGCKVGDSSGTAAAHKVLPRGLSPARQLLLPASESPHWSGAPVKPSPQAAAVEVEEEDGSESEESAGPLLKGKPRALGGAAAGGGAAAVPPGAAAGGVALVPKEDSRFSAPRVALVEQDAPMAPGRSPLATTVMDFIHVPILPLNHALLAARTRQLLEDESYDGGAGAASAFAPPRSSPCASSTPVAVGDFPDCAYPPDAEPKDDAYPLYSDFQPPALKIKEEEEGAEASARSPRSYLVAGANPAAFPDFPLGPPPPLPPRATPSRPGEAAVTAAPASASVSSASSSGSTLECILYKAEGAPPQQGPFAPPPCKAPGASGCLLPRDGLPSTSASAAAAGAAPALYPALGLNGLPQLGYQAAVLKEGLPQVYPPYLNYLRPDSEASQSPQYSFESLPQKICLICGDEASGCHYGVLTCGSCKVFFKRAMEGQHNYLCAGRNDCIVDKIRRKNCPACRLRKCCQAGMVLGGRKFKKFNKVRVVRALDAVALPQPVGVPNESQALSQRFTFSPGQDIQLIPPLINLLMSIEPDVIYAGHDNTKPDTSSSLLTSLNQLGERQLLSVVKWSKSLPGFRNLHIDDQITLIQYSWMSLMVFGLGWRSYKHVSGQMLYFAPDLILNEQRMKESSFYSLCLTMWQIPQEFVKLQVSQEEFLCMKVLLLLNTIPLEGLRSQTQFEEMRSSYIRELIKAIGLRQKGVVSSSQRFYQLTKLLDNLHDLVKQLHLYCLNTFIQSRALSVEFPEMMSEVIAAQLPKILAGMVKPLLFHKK

The target is the same in assay [3]. Put plainly: qHTS assay to identify small molecule antagonists of the progesterone receptor (PR) signaling pathway (AID 1346795; active means well fitted inhibition curve with a large enough effect in the signal ratio in the repeat runs, not every such curve was filed as active; the % refers to the signal ratio). In outline:
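Antagonist mode: compounds tested against 1 nM (final) promegestone stimulation in HEK293T cells expressing PR-UAS-bla reporter, 16 hr at 37C, 5% CO2; beta-lactamase activity detected via B/G FRET substrate after 2 hr at room temperature.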
(qHTS replaces the single test concentration by a dilution series.)

The nature of assay [4]: qHTS assay to identify small molecule agonists of the progesterone receptor (PR) signaling pathway - cell viability counter screen (AID 1346799; calls by dose curve; further: nearly all actives have a fitted effect of over 45% in size). The procedure, abridged: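 Cells (PR-UAS-bla HEK293T) are plated at 3,000/well in 2% charcoal-stripped FBS medium, rested 6 hr, dosed and incubated 16 hr at 37C. CellTiter-Glo is then added and luminescence measured after 30 min at room temperature.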

Assay [5] is described as follows: qHTS assay to identify small molecule antagonists of the TGF-beta/Smad signaling pathway - cell viability counter screen (AID 1346824). Further: nearly all actives have a fitted effect of over 50% in size. In outline: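 Cytotoxicity counter-screen run in the same wells as the beta-lactamase Smad reporter read: CellTiter-Glo luminescence after 30 min at room temperature. HEK 293T SBE-bla cells had 5 hr compound exposure at 37 C with TGF-beta1 (0.25 ng/mL stock).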

The nature of assay [6]: qHTS assay to identify small molecule agonists of the TGF-beta/Smad signaling pathway - cell viability counter screen (AID 1346829). Further: top concentration of the series differs between compounds; nearly all actives have a fitted effect of over 45% in size. The procedure, abridged: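 In parallel with the Smad reporter read, viability of HEK 293T cells stably carrying SBE-bla is quantified by ATP luminescence following 5 hr compound treatment.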
Assay [7] has as its target Thyrotropin-releasing hormone receptor (Homo sapiens) (UniProt P34981). Put plainly: qHTS assay to identify small molecule antagonists of the thyrotropin-releasing hormone receptor (TRHR) signaling pathway (AID 1346877; active means well fitted inhibition curve with a large enough effect in the repeat runs, not every such curve was filed as active; further: series mostly up to about 51 µM). In outline: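 Human TRHR in HEK293 cells; inhibition of the intracellular calcium rise triggered by 1 nM TRH was followed by fluorescence over 3 min. Compounds were run at 15 concentrations, three replicates each.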

A short description of assay [8]: qHTS assay to identify small molecule antagonists of the progesterone receptor (PR) signaling pathway - cell viability counter screen (AID 1346798). Further: series mostly up to about 92 µM; nearly all actives have a fitted effect of over 50% in size. The procedure, abridged:
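Counter screen for cytotoxicity: viability of PR-UAS-bla HEK293T cells was measured with CellTiter-Glo luminescence following 16 hr compound exposure in the presence of R5020.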

Assay [9] can be described thus: qHTS assay to identify small molecule agonists of the TGF-beta/Smad signaling pathway (AID 1346859; active means well fitted activation curve with a large enough effect in the signal ratio in the repeat runs, not every such curve was filed as active; the % refers to the signal ratio; further: series mostly up to about 77 µM). The procedure, abridged: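 Reporter line: HEK 293T with stably integrated SBE-controlled beta-lactamase. Compound exposure lasts 5 hr at 37 C and 5% CO2; substrate loading follows for 2 hr at room temperature, with emission read at 460 and 530 nm.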
Assay [10] can be described thus: qHTS assay to identify small molecule agonists of the estrogen receptor alpha (ER-alpha) signaling pathway in the presence of an antagonist - cell viability counter screen (AID 1259386).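 Further: series mostly up to about 92 µM; cells exposed to compounds for 22 h at 37 °C before the viability read; nearly all actives have a fitted effect of over 30% in size.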 In outline: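 Steps: 5-day stripped-FBS culture; seed and incubate 24hr; add ICI-182,780 (10.0nM final); pin 15-point compound titration; incubate 22hr at 37C; add CellTiter-Fluor at 21hr; read fluorescence.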
On the % scale 0 is the no-effect control and ±100 the full control effect.

Chain of Thyrotropin receptor (Homo sapiens) (P16473 whole entry, looked up): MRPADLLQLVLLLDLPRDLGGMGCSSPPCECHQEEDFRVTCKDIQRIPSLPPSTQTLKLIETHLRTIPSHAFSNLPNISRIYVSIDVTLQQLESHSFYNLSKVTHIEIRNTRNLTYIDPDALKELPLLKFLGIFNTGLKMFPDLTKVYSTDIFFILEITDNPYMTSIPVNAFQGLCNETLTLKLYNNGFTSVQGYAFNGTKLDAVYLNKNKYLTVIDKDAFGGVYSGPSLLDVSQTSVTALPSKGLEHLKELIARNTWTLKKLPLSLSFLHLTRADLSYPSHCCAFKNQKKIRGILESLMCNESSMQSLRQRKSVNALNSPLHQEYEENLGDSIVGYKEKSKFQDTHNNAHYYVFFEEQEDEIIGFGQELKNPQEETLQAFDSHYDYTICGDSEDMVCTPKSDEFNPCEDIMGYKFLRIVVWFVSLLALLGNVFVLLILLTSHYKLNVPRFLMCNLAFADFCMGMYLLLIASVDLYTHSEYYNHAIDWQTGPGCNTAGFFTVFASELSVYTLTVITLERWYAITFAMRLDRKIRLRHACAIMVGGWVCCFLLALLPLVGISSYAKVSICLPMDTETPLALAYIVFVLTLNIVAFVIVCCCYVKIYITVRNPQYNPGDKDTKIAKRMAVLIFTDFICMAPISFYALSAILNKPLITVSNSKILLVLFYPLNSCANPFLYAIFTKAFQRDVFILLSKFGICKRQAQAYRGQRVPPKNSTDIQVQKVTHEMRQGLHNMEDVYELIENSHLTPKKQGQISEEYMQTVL
Chain of Thyrotropin-releasing hormone receptor (Homo sapiens) (P34981 whole entry, looked up): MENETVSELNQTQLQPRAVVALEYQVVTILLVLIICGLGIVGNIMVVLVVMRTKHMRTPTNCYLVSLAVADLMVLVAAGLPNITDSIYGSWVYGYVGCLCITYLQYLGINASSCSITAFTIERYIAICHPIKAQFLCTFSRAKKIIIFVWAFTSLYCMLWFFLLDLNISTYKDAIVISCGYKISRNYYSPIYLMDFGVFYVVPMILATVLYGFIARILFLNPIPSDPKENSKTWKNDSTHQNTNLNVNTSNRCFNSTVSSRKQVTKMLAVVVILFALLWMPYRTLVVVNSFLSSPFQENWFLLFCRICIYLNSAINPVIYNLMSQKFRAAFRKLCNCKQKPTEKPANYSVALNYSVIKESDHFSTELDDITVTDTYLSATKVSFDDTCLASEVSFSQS

Take `O=c1[nH]c2ccccc2n1C1CCNCC1`: the result in assay [1] and in assay [5] was inactive. In addition, the Potency entry in assay [2], in assay [3], in assay [4], in [6] and in assay [7] was “inactive” each time.

Regarding `NC(=O)OCCCc1ccccc1`, the compound was classed as inactive in assay [1], in assay [5] and in assay [9]. Further, the Potency result in assay [2], in assay [8], in [4], in assay [6] and in assay [7] was “inactive” each time.

On to `CCN[C@@H](C)Cc1ccccc1`, for which the compound was classed as inactive in assay [1], in assay [5] and in [9]. Besides, the Potency entry in [2], in assay [4], in assay [6] and in assay [7] was “inactive” in each case.

Take `COC(=O)c1ccc(CBr)cc1`: the compound was classed as inactive in assay [1], in [5] and in assay [9]. Also, the Potency result in assay [2], in assay [3], in assay [8], in [4], in assay [6] and in assay [7] was “inactive” throughout.

As for `CON(C)C(=O)Nc1ccc(Br)cc1`, the outcome in assay [1], in assay [5] and in assay [9] was inactive. Also, the Potency entry in [2], in assay [8], in [6] and in [7] was “inactive” each time.

`O=C1CCCCC1Cl` (stereo unspecified): the compound was called inactive in assay [1], in assay [5] and in assay [9]. The Potency entry in assay [2], in assay [8], in assay [4] and in assay [6] was “inactive” in each case.

On to `CCN(CC)CCOC(=O)C(O)(c1ccccc1)c1ccccc1`, for which the compound was called inactive in assay [1], in assay [5] and in assay [9]. Further, the Potency result in assay [2], in assay [3], in [4], in [6] and in [7] was “inactive” throughout.

Take `CCOC(=O)NC(C)(C)Cc1ccc(Cl)cc1`: the Potency entry in assay [10], in assay [2], in [3], in assay [8], in assay [4] and in [6] was “inactive” each time. Besides, the compound was classed as inactive in assay [5] and in assay [9].

In the case of `N=C(N)[Se]`, the compound was called inactive in assay [1], in [5] and in [9]. Besides, the Potency result in [2], in assay [3], in assay [8] and in assay [4] was “inactive” throughout.

For the compound `ClCC1CO1` (stereo unspecified), the call in assay [1], in [5] and in assay [9] was inactive. In addition, the Potency result in assay [8], in assay [4] and in assay [7] was “inactive” throughout.

Consider `CC(=O)CN(CC(C)=O)N=O`, for which the compound was classed as inactive in assay [1], in assay [5] and in assay [9]. The Potency result in [2], in assay [3], in assay [8], in [4], in assay [6] and in assay [7] was “inactive” each time.

On to `CCC(=O)OC1(c2ccccc2)CCN(C)CC1`, for which the compound was classed as inactive in assay [1] and in assay [5]. For the same compound, the Potency result in [2], in [3], in assay [8], in assay [4], in [6] and in [7] was “inactive” throughout.

Take `C=C1C[C@@H]2[C@H](CC[C@]3(C)C(=O)CC[C@@H]23)[C@@]2(C)C=CC(=O)C=C12`: the compound was classed as inactive in assay [1] and in [5]. The Potency result in assay [2], in assay [8], in assay [6] and in assay [7] was “inactive” each time.

In the case of `O=C(O)c1c(Cl)ccc2cc(Cl)cnc12`, the outcome in assay [1], in [5] and in [9] was inactive. For the same compound, the Potency result in assay [2], in assay [8], in assay [4], in [6] and in assay [7] was “inactive” in each case.

Regarding `O=C(Cl)OCc1ccccc1`, the compound was classed as inactive in assay [1] and in [5]. The Potency result in assay [2], in assay [8], in assay [4] and in assay [7] was “inactive” in each case.

For `N[C@@H]1C[C@H]1c1ccccc1`, the call in [1], in [5] and in assay [9] was inactive. In addition, the Potency result in assay [2], in assay [3], in assay [8], in [4], in [6] and in assay [7] was “inactive” throughout.

As for `Brc1c(Br)c(Br)c(Br)c(Br)c1Br`, in assay [1], the activity change, negative = inhibition was 0.318% [at 8.39 µM]. The activity change, negative = cytotoxicity in [8] is -1.74% [at 8.39 µM]; in assay [4], 33% [at 8.39 µM]; in assay [6] it was -6.42% [at 6.97 µM]. Also, in assay [5], the viability change, negative = cytotoxic is -1.01% [at 6.97 µM]. Also, the activation in assay [9] was 3.82% [at 6.97 µM].

`C=CC(=O)OCCN(C)C`: the Potency result in [10], in assay [2], in assay [3], in [8], in assay [4] and in assay [6] was “inactive” throughout. Moreover, the outcome in assay [5] and in [9] was inactive.

For the compound `CCCC[N+](=O)[O-]`, the call in assay [1], in [5] and in assay [9] was inactive. Further, the Potency entry in assay [2], in assay [3], in assay [8], in assay [4], in [6] and in [7] was “inactive” in each case.

For the compound `CCOC(=O)C(Cl)Cc1cc(-n2nc(C)n(C(F)F)c2=O)c(F)cc1Cl` (stereo unspecified), the outcome in assay [1] and in assay [5] was inactive. For the same compound, the Potency entry in [2], in assay [8], in assay [4], in [6] and in assay [7] was “inactive” throughout.

Regarding `C#CC(C)(C)O`, the Potency result in [10], in assay [2], in assay [3], in [8], in assay [4] and in assay [6] was “inactive” in each case. Besides, the outcome in assay [5] and in [9] was inactive.

Regarding `CN(C)CCN(C)C`, the result in assay [1], in assay [5] and in assay [9] was inactive. Besides, the Potency in assay [2] is 27.2 µM (active). For the same compound, the Potency result in [3], in assay [8] and in assay [7] was “inactive” each time.

For the compound `CCN[C@H](C)Cc1cccc(C(F)(F)F)c1`, the outcome in assay [1], in assay [5] and in assay [9] was inactive. Besides, the Potency result in assay [2], in assay [3] and in assay [7] was “inactive” throughout.
